Source: PubChem BioAssay
RGS4 inh: blocks human RGS4-accelerated GTP hydrolysis; hit rate 0.039% among 390,000; Potency, µM (doses to about 114 µM), inactives show top-dose activity change, negative = inhibition, actives largely listed as inhibitors; Transcreener GDP fluorescence polarization, RGS4-accelerated GTP hydrolysis; further: nearly all actives have a fitted effect of over 75% in size
Target sequence (P49798 whole entry, looked up): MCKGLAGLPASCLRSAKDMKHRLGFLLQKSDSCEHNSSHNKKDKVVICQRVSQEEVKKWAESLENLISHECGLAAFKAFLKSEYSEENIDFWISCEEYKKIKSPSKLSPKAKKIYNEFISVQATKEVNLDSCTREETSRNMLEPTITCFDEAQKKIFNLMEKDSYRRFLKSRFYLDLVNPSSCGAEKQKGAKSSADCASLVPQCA
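MLSMR compounds (23 nl, pin-transferred) preincubated 10 min at room temperature with a 500nM (2x) first reagent, then RGS4 at 900nM (2x) plus Transcreener GDP mix added; fluorescence polarization (620/688 nm) read before and after 90 min at 30 °C.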
Eya2 phos inh: Eya2 (human) phosphatase inhibition; Potency, µM (series often up to 76.9 µM), for the others: at the top dose activity, negative = inhibition, hits mostly inhibitors; O00167; hit rate 0.006% among 330,000; recombinant Eya2, OMFP fluorescence dephosphorylation (OMFP is methylfluorescein phosphate)
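Eya2 (0.2 uM) preincubated 10 min at ambient with compound, then OMFP substrate added at 50 uM; 10 min reaction in 50 mM HEPES pH 7.5, 50 mM NaCl, 5 uM MgCl2, 0.05% BSA, 1 mM DTT. Fluorescence read at Ex 485/Em 525 nm.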
TrxR1 inh: rat TrxR1 inhibition; O89049; recombinant rTrxR1, NADPH fluorescence consumption, selenite substrate; Potency, µM (top dose mostly 114 µM), for inactives: at the highest dose activity change, negative = inhibition, usual class: inhibitors; hit rate 1% among 390,000; AID 588453; further: nearly all actives have a fitted effect of over 65% in size
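Rat TrxR1 (90 nM in the dispensed reagent) was pre-reduced with 400 uM NADPH for 5 min at room temperature, then incubated with compound for 15 min. After 400 uM selenite was added, NADPH fluorescence (Ex 340/Em 450 nm) was followed for 8 min.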
GALK inhibitor: inhibitors of human galactokinase; P51570; Purified GALK, Kinase-Glo residual ATP luminescence; Potency, µM (titrated, usually from 57.5 µM), for inactives: at the highest dose activity change, negative = inhibition, usual class: inhibitors; hit rate 0.007% among 270,000; AID 1868
Target sequence (P51570 whole entry, looked up): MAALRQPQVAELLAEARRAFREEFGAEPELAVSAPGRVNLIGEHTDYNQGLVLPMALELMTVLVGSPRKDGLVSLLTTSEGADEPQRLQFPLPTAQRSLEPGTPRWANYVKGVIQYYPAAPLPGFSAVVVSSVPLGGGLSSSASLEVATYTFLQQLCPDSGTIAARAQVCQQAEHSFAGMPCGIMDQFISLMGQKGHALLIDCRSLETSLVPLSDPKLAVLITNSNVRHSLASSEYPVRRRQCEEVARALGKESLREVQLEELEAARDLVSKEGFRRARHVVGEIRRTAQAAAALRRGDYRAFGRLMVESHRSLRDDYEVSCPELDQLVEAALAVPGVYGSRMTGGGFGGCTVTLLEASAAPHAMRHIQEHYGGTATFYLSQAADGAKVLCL
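Quantitative HTS: GALK 5 nM, ATP 35 uM, galactose 100 uM, 1 h room temperature, then luciferase-based ATP detection.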
USP2a inh: blocks human ubiquitin-specific protease USP2a; USP2 core, Ub-CHOP2 coupled fluorogenic reporter, 485/531; Potency, µM (highest dose often 38.3 µM), for the others: at the highest dose activity change, negative = inhibition, actives largely listed as inhibitors; hit rate 0.01% among 330,000; AID 463254;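 further: plate controls were DMSO wells for no effect and full inhibition by NEM control for full effect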
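Cell-free coupled assay: 10nM USP2 core preincubated 30min RT with compound in Tris-HCl pH 8.0/CaCl2/CHAPS buffer, then 25nM Ub-CHOP2 and 25nM reporter substrate; fluorescence (Ex 485/Em 531) read after 60min RT, normalized to NEM inhibition, concentration-response curves fitted.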
TrxR1 substrate: rat thioredoxin reductase 1 substrate activity; O89049; purified TrxR1 substrate turnover, NADPH consumption readout; Potency, µM (titrated, usually from 114 µM), without a hit: top-dose activity change, negative = substrate turnover; hit rate 0.01% among 390,000; further: nearly all actives have a fitted effect of over 50% in size
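Rat TrxR1, dispensed at 90 nM, was prereduced with 400 uM NADPH (final) for 5 min at ~22 deg C, then incubated with compound 15 min before 400 uM selenite. A first-read NADPH fluorescence drop versus no-compound background flagged substrates.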
* = called active by the depositor; [ ] = dose if it differs, or a comment. Rows were chosen to be rich in hits. Some 1% of all compounds tested hit in one or more screens of this group. The call rests on the fitted dose curve; in most records, active means well fitted curve in the direction sought with a large enough effect; inconclusive means small, poorly fitted or top-dose-only effect, or another doubt; inactive means no such curve, though single readings can be large; an effect the other way counts as inactive or inconclusive. Unless noted, on the % scale 0 is the no-effect control and ±100 the full control effect; potency means the concentration at half of the fitted maximal effect.

Screening O=C(c1ccccc1)C1CN(Cc2ccccc2)CCC1(O)c1ccccc1 (stereo not drawn) returned RGS4 inh -18%, Eya2 phos inh -1%, TrxR1 inh 7.1µM*, GALK inhibitor 10%, USP2a inh 2% and TrxR1 substrate 9%.
Screening O=C(C#Cc1ccccc1)c1ccco1 returned RGS4 inh inconclusive, Eya2 phos inh -9%, TrxR1 inh 0.25µM*, GALK inhibitor -7%, USP2a inh 2% and TrxR1 substrate -1%.
O=C1NN(c2cccc(Br)c2)C(=O)/C1=C\c1ccccc1 was read as RGS4 inh -62%[56.9 µM], Eya2 phos inh -6%, TrxR1 inh 11µM*, GALK inhibitor -13%, USP2a inh 2% and TrxR1 substrate inconclusive.
Screening O=C(COC(=O)CNC(=O)C1CCCCC1)NC1CC1 returned RGS4 inh 1%, TrxR1 inh 9% and TrxR1 substrate 3%.
Screening CCCOc1ccc(CNC(=O)Cn2cc3c(n2)-c2c(oc(C(=O)N4CCOCC4)c2C)CC3)cc1 returned RGS4 inh 3%, TrxR1 inh -9% and TrxR1 substrate 2%.
O=C(COC(=O)c1ccc([N+](=O)[O-])o1)Nc1cccc2ccccc12 was read as RGS4 inh -8%, Eya2 phos inh 17%, TrxR1 inh 20µM*, GALK inhibitor 0%, USP2a inh 1% and TrxR1 substrate -1%.
For COc1ccc(/C=C(\C#N)C(=O)NC(C)c2ccccc2)cc1O (stereo not drawn) the results were RGS4 inh -8%, Eya2 phos inh -6%, TrxR1 inh -19%, GALK inhibitor -2%, USP2a inh 1% and TrxR1 substrate -7%.
Cc1ccc(C(=O)NC(C#N)=C(Cl)Cl)cc1 was read as RGS4 inh -49%, Eya2 phos inh -1%, TrxR1 inh 3.2µM*, GALK inhibitor 3%, USP2a inh 0% and TrxR1 substrate 2%[57.1 µM].
`CCOC(=O)/C(=C\c1cn(C)c2ccccc12)[N+](=O)[O-]` gave RGS4 inh -26%, Eya2 phos inh -9%, TrxR1 inh 18µM*, GALK inhibitor -4%, USP2a inh 3% and TrxR1 substrate -13%.
For COc1ccc2c(CNCCc3ccccc3OC)c(C(=O)O)n(Cc3ccc(F)cc3Cl)c2c1 the results were RGS4 inh 18%, TrxR1 inh -2% and TrxR1 substrate -7%.
Cc1cc(C(=O)CS(=O)(=O)c2ccc(Cl)cc2)cc(C)c1O was read as RGS4 inh -12%, Eya2 phos inh -11%, TrxR1 inh 45µM*, GALK inhibitor 0%, USP2a inh 1% and TrxR1 substrate -1%.
For COC(C/C=C/C(=O)COCc1ccccc1)OC the results were RGS4 inh -21%, Eya2 phos inh -1%, TrxR1 inh inconclusive, GALK inhibitor -2%, USP2a inh -5% and TrxR1 substrate 5%.
For CCOc1ccc2[nH]c(=O)c(C(c3nnnn3Cc3ccco3)N3CCC(C)CC3)cc2c1 (stereo not drawn) the results were RGS4 inh -17%, Eya2 phos inh -6%, TrxR1 inh inconclusive, GALK inhibitor 0%, USP2a inh 2% and TrxR1 substrate 18%.
Screening C/C(CCc1oc2ccccc2c1-c1ccc(C)o1)=N/O returned RGS4 inh inconclusive, Eya2 phos inh -16%, TrxR1 inh inconclusive, GALK inhibitor 2%, USP2a inh -15% and TrxR1 substrate 3%.
Screening CC1CC=CC2C1C(=O)N(Cc1ccccc1)C2c1ccc2ccccc2c1Br (stereo not drawn) returned RGS4 inh -33%, TrxR1 inh inconclusive and TrxR1 substrate 4%.
For COc1cc(CNC2CCCC2)cc(Cl)c1OCc1ccccc1Cl the results were RGS4 inh 4%, Eya2 phos inh -17%, TrxR1 inh 89µM*, GALK inhibitor 5%, USP2a inh 2% and TrxR1 substrate -5%.
`CCOc1ccc([N+](=O)[O-])cc1CNC1CCCCCCC1` gave RGS4 inh 0%, Eya2 phos inh -9%, TrxR1 inh 25%, GALK inhibitor 5%, USP2a inh -3% and TrxR1 substrate -1%.
For CN(C)c1ccc(/C=C/c2ccnc3ccc(F)cc23)cc1 the results were TrxR1 inh 1%[57.1 µM] and TrxR1 substrate -6%[57.1 µM].
Screening COc1ccc(-c2c(C#Cc3ccc(N(C)C)cc3)c3ccccc3n2C)cc1 returned RGS4 inh -5%, Eya2 phos inh 7%, TrxR1 inh -3%, USP2a inh 1% and TrxR1 substrate 7%.
Screening O=C1[C@@H]2C(c3cccnc3)=NO[C@@H]2C(=O)N1c1ccc2ccccc2c1 returned RGS4 inh inconclusive, Eya2 phos inh 34%, TrxR1 inh 16µM*, GALK inhibitor 1%, USP2a inh -6% and TrxR1 substrate 9%[57.1 µM].
`COc1cccc(-n2nc(C#N)c(Cl)cc2=O)c1` gave RGS4 inh inconclusive, Eya2 phos inh 16%, TrxR1 inh 4µM*, GALK inhibitor -11%, USP2a inh -2% and TrxR1 substrate 5%[57.1 µM].
O=[N+]([O-])c1cc([N+](=O)[O-])c2cc3ccccc3nc2c1 was read as RGS4 inh inconclusive, Eya2 phos inh -18%, TrxR1 inh 45µM*, GALK inhibitor -7%, USP2a inh -2% and TrxR1 substrate 4%.
`COc1ccccc1NC(=O)c1nc(S(=O)(=O)Cc2ccccc2)ncc1Cl` gave RGS4 inh inconclusive, Eya2 phos inh 0%, TrxR1 inh 3.5µM*, GALK inhibitor -2%, USP2a inh 4% and TrxR1 substrate 0%.
Screening O=C(Oc1ccc(N(C(=O)c2ccncc2)S(=O)(=O)c2cccs2)cc1)c1ccncc1 returned RGS4 inh -21%[56.9 µM], Eya2 phos inh 5%, TrxR1 inh 40µM*, GALK inhibitor 0%, USP2a inh 2% and TrxR1 substrate 3%.
For CC(C)CCNC(=O)c1cnn2c(C(F)(F)F)cc(-c3ccco3)nc12 the results were RGS4 inh inconclusive, Eya2 phos inh 23%, TrxR1 inh 7.1µM*, GALK inhibitor 1%, USP2a inh 3% and TrxR1 substrate 12%.
Screening CCSc1ncc(Cl)c(C(=O)N(Cc2ccccc2)Cc2ccco2)n1 returned RGS4 inh -8%, TrxR1 inh -24% and TrxR1 substrate -3%.
For Nc1ccc2cccnc2c1 the results were TrxR1 inh 7% and TrxR1 substrate -5%.
For CC(C)(C)OC(=O)N(c1cccc2cccnc12)S(=O)(=O)c1ccccc1Br the results were RGS4 inh -34%, TrxR1 inh 29% and TrxR1 substrate 4%[0.457 µM].
O=C(COC(=O)c1ccco1)Nc1nnc(-c2ccccc2)o1 was read as RGS4 inh -3%, Eya2 phos inh -11%, TrxR1 inh -6%[57.1 µM], USP2a inh 3% and TrxR1 substrate -3%[57.1 µM].
